The supplement of paper PMC11732987, “Enantioselective OTUD7B fragment discovery through chemoproteomics screening and high-throughput optimisation” (Communications Chemistry, 2025)

How the values were obtained:
Test in all cases: log2 ratio of Biotin-Ahx-Ub-VS probe labelling (fragment/DMSO); higher = less target engagement (more negative = stronger competition), active = hit call of the paper (q ≤ 0.05, log2 ratio ≤ -1)
Details in all cases: compound concentration: 200 uM; treatment time: 3 h
USP34 = USP34 (UniProt Q70CQ2)
Procedure, shortened: (§1)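 Each value is an average log2 ratio of fragment to vehicle, tested by unpaired t-test. The underlying Spectronaut label-free quantities were global-median-normalised, and only proteins with ≥2 unique peptides were included. Triplicate HEK293T lysate samples (495 µg) were exposed to fragment at 200 µM or vehicle for 3 h, then to Biotin-Ahx-Ub-VS at 0.5 µM final for 1 h, before NeutrAvidin enrichment of labelled DUBs, LysC and trypsin digestion, and diaPASEF LC-MS/MS.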

USP36 = target: T1, USP36 (UniProt Q9P275)
T1 sequence (whole entry): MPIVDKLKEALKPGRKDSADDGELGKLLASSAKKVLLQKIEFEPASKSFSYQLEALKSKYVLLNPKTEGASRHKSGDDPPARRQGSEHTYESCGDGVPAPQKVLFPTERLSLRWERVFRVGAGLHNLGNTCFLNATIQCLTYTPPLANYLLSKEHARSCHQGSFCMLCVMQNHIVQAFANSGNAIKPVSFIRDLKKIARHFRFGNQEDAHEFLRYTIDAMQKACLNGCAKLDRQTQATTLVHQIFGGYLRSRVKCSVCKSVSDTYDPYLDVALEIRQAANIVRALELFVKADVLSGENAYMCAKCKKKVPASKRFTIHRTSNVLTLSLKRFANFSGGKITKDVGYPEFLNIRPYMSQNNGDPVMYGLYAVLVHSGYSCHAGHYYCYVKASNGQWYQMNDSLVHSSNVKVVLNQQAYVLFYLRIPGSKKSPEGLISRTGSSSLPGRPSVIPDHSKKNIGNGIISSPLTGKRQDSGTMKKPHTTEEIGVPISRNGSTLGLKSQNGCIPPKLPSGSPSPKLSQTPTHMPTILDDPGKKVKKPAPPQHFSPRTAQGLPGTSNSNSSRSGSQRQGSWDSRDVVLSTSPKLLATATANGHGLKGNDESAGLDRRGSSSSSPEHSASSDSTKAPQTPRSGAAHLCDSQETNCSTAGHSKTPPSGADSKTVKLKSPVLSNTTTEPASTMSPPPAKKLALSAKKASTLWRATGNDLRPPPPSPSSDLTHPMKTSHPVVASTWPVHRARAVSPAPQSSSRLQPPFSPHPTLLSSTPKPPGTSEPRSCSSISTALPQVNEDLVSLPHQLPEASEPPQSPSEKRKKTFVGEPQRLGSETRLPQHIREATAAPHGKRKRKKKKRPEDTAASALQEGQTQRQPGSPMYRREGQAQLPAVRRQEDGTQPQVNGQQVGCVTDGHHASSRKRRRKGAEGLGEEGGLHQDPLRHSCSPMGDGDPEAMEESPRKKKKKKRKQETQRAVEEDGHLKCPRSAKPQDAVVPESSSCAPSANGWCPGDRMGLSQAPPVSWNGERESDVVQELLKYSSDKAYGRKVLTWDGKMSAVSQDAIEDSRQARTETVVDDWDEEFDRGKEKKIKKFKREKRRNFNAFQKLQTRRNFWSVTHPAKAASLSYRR
Procedure, shortened: as §1

USP38 = target: T2, USP38 (UniProt Q8NB14)
T2 sequence (whole entry): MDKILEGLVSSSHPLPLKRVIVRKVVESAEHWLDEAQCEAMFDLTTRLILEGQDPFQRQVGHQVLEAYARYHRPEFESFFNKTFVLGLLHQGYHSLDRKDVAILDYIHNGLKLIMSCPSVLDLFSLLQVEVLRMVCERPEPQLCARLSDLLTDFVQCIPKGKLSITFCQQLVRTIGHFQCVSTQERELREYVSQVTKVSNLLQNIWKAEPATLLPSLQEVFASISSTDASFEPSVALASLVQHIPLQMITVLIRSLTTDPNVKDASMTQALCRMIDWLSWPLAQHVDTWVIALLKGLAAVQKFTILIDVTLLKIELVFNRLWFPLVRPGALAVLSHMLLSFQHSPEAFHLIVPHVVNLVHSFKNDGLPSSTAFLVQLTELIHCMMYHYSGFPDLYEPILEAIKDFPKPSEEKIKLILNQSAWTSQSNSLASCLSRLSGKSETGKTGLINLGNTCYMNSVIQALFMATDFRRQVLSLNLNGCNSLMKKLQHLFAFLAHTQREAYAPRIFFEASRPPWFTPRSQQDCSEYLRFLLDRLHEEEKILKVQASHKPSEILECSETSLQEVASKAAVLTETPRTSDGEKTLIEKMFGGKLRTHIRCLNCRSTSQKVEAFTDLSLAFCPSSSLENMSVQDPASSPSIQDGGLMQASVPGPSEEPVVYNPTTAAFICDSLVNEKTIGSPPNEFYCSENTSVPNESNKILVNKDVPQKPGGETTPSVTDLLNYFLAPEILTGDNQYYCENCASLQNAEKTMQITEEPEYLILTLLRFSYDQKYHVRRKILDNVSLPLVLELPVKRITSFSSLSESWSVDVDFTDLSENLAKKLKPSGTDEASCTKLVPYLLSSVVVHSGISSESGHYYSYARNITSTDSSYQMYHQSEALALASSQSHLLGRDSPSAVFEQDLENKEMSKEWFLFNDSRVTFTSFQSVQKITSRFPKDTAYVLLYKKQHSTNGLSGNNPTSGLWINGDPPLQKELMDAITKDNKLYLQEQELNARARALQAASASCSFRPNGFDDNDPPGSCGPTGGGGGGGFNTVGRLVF
Procedure, shortened: as §1

USP39 = target: T3, USP39 (UniProt Q53GS9)
T3 sequence (whole entry): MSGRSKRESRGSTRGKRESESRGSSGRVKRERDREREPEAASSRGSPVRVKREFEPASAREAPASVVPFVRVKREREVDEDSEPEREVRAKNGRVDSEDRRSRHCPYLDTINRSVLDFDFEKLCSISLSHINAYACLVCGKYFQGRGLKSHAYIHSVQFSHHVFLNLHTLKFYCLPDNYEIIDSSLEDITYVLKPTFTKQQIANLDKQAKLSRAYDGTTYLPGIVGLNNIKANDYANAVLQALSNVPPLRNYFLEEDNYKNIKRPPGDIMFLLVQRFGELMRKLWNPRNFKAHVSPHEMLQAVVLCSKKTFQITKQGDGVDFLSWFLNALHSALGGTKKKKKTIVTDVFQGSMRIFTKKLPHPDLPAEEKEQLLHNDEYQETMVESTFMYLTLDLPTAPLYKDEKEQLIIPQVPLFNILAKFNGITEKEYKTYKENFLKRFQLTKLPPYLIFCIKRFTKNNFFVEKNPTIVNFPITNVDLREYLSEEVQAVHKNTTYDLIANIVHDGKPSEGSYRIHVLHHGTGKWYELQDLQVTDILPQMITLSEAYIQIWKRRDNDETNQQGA
Procedure, shortened: as §1

USP4 = target: T4, USP4 (UniProt Q13107)
T4 sequence (whole entry): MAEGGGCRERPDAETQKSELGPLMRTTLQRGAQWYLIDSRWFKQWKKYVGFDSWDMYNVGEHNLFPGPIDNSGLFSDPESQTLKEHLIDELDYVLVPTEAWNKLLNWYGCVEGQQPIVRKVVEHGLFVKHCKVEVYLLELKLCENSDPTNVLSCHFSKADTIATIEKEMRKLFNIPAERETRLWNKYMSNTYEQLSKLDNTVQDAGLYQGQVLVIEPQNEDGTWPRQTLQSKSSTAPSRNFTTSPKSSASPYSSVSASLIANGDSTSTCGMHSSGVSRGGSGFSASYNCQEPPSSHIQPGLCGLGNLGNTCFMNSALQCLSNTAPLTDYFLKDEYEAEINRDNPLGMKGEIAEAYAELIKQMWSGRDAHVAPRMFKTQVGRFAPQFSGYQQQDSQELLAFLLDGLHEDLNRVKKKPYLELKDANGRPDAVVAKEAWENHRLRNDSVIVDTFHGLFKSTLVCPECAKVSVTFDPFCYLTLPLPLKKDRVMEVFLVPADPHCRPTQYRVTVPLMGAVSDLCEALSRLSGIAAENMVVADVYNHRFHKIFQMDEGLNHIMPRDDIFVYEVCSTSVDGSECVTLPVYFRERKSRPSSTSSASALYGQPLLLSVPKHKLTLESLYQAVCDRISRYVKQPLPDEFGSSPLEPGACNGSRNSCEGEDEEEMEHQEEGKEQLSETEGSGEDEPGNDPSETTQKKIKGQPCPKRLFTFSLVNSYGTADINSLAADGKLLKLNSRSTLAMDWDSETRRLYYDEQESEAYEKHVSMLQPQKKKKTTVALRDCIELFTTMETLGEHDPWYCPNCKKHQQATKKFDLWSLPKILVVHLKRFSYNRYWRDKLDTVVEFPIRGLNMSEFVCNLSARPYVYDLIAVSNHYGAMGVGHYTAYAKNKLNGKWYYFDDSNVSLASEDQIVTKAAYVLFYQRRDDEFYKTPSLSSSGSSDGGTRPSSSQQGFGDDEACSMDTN
Procedure, shortened: as §1

Measured: log2 ratio of Biotin-Ahx-Ub-VS probe labelling

Sequence of USP34 (Q70CQ2 whole entry, the tested form may be a part): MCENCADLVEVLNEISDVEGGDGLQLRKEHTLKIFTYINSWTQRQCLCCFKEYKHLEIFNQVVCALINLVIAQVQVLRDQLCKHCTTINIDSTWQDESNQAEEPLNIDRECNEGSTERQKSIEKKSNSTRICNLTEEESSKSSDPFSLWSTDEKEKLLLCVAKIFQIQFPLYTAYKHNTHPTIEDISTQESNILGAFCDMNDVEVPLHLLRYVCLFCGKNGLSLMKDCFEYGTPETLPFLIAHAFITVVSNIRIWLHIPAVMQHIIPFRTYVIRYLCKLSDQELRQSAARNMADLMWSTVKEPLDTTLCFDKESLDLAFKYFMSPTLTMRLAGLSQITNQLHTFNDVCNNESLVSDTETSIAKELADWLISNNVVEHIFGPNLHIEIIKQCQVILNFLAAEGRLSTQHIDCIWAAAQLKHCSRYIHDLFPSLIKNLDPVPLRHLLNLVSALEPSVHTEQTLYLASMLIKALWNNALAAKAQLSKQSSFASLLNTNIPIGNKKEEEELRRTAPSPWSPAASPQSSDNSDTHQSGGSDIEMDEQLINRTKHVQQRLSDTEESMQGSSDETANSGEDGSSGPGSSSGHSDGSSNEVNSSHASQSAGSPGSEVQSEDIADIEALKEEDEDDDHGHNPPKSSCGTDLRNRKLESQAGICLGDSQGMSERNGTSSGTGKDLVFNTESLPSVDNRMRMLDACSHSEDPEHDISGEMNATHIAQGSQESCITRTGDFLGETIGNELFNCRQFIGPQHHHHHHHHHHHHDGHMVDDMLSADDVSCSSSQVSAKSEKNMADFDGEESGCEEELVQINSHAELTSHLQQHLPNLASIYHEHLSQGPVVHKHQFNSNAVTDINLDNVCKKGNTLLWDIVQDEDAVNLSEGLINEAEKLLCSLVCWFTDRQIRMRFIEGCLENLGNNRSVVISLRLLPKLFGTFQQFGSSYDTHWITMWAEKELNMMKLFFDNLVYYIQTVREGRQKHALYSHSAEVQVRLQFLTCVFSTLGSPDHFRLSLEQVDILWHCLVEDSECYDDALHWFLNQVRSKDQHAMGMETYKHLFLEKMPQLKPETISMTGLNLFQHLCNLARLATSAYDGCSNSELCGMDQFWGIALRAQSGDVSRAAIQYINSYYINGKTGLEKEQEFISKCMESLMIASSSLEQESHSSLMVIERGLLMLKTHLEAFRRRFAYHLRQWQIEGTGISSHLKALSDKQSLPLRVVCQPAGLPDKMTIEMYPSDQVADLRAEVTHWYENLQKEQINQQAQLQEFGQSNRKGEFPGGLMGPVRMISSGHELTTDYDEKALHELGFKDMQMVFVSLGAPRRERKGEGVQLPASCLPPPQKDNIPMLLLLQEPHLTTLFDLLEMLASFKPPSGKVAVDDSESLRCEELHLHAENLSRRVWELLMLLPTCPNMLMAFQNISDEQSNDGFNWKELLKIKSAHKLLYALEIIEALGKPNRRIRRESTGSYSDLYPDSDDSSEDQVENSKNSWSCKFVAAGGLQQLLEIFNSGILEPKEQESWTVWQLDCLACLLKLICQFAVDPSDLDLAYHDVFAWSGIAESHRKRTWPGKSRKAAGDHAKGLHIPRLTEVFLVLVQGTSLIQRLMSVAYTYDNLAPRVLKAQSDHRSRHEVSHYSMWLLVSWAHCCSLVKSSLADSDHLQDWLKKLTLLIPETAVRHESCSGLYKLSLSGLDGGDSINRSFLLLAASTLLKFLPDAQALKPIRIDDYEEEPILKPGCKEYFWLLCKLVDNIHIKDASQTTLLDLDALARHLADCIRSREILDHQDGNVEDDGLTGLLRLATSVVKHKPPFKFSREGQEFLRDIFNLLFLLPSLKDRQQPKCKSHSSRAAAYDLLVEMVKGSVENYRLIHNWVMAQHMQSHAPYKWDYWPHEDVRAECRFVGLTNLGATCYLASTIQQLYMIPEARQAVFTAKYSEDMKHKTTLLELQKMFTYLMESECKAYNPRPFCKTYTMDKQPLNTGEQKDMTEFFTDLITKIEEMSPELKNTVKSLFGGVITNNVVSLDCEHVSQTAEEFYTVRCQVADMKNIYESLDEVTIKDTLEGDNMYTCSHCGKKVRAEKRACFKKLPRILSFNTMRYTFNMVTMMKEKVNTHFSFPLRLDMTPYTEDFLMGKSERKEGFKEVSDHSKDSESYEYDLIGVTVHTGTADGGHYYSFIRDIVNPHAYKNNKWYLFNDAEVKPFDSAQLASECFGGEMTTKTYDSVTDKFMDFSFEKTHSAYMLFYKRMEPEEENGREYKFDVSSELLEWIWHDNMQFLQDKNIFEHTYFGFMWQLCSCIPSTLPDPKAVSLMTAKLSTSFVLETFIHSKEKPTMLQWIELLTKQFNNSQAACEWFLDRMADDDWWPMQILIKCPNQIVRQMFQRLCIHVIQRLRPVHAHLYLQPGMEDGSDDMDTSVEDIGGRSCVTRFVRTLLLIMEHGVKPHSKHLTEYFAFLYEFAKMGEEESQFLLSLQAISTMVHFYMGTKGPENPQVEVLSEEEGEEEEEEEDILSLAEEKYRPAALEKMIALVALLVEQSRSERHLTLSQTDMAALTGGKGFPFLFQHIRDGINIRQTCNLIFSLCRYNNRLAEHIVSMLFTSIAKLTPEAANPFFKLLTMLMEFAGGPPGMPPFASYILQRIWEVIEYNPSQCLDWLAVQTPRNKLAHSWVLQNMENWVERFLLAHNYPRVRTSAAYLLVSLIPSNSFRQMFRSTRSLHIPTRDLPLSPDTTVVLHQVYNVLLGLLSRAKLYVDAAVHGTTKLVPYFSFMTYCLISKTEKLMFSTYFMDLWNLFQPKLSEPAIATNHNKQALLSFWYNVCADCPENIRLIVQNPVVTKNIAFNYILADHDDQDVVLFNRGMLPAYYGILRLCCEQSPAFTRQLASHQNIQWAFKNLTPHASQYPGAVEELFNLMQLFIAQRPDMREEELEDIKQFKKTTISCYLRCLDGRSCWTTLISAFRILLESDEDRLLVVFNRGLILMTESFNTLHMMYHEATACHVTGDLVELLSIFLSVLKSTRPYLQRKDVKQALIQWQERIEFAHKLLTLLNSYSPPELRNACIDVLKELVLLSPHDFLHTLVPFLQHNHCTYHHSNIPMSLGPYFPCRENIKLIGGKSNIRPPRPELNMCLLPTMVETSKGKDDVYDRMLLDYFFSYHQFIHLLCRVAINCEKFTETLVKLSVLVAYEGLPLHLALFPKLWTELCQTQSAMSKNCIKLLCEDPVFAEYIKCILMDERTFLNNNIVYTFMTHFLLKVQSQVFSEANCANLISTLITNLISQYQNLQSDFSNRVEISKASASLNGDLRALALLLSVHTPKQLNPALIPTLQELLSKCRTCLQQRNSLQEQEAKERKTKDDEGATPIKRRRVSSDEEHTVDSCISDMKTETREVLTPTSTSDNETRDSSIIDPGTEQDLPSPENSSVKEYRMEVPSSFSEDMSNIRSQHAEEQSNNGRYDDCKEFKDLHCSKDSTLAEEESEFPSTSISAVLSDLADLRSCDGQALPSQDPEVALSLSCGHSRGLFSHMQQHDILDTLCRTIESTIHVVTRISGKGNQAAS

Cl.Cn1nc2c(c1CNC(=O)CCl)CCCC2
inactive: USP34 -0.177 | USP36 -0.0094 | USP38 0.0557 | USP39 0.242 | USP4 0.0436
